Measurements: PubChem BioAssay (NCATS)
Inconclusive results are not listed. Activity calls are given as the source filed them. The call rests on the fitted dose curve; in most records, active means well fitted cell-killing curve with a large enough effect; inconclusive means small, poorly fitted or top-dose-only effect, or effect the other way; inactive means flat fitted curve, though single readings scatter.

Tests used:
Test in all cases: Primary qHTS to identify gynecologic anti-cancer compounds using libraries of approved drugs and bioactive compounds (AID 1345084); further: nearly all actives have a fitted effect of over 55% in size
[1] = system: C33A; settings: Gynecologic cancer cell panel viability, ATPlite luminescence, 48 h; series mostly up to 57.5 µM
Method in brief: (§1)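 In this quantitative HTS, cell killing is estimated from loss of ATP-dependent luciferase light. Cells see five compound concentrations over a 48 h exposure.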

[2] = system: CASKI; settings: Gynecologic cancer cell panel viability, ATPlite luminescence, 48 h; series mostly up to 57.5 µM
Method in brief: as §1

[3] = system: Es-2; settings: Gynecologic cancer cell panel viability, ATPlite luminescence, 48 h; series mostly up to 57.5 µM
Method in brief: as §1

[4] = system: HeLa; settings: Gynecologic cancer cell panel viability, ATPlite luminescence, 48 h; series mostly up to 57.5 µM
Method in brief: as §1

[5] = system: Hek293T; settings: Gynecologic cancer cell panel viability, ATPlite luminescence, 48 h, control line for the selectivity index; series mostly up to 57.5 µM
Method in brief: as §1

[6] = system: JEG-3; settings: Gynecologic cancer cell panel viability, ATPlite luminescence, 48 h; series mostly up to 57.5 µM
Method in brief: as §1

[7] = system: OV90; settings: Gynecologic cancer cell panel viability, ATPlite luminescence, 48 h; series mostly up to 57.5 µM
Method in brief: as §1

[8] = system: PA-1; settings: Gynecologic cancer cell panel viability, ATPlite luminescence, 48 h; series mostly up to 57.5 µM
Method in brief: as §1

[9] = system: SKOV3; settings: Gynecologic cancer cell panel viability, ATPlite luminescence, 48 h; series mostly up to 57.5 µM
Method in brief: as §1

[10] = system: Tov-21-G; settings: Gynecologic cancer cell panel viability, ATPlite luminescence, 48 h; series mostly up to 57.5 µM
Method in brief: as §1

[11] = system: Tov112D; settings: Gynecologic cancer cell panel viability, ATPlite luminescence, 48 h; series mostly up to 57.5 µM
Method in brief: as §1
On the % scale 0 is the no-effect control and ±100 the full control effect.

NC(=O)C(CCC(F)(F)F)N(Cc1ccc(-c2ncon2)cc1F)S(=O)(=O)c1ccc(Cl)cc1 (stereo not drawn)
inactive: Potency [1] | Potency [2] | Potency [3] | Potency [4] | Potency [5] | Potency [6] | Potency [7] | Potency [8] | Potency [9] | Potency [10] | Potency [11]

CC1C(=O)OCC2=CCN3CCC(OC(=O)C(C)(O)C1(C)O)C23 (stereo not drawn)
inactive: Potency [1] | Potency [2] | Potency [3] | Potency [4] | Potency [5] | Potency [6] | Potency [7] | Potency [8] | Potency [9] | Potency [10] | Potency [11]

CC(C)=CCC/C(C)=C/CC/C(C)=C/COC1OC(COC2OCC(OC3OCC(O)C(O)C3O)C(O)C2O)C(O)C(OC2OC(C)C(OC3OC(C)C(OC4OCC(OC5OC(C)C(O)C(O)C5O)C(O)C4O)C(O)C3O)C(O)C2O)C1O (stereo not drawn)
inactive: activity change, negative = cytotoxicity [1] 4.68% [at 6.55 µM] | activity change, negative = cytotoxicity [2] -7.12% [at 6.55 µM] | activity change, negative = cytotoxicity [3] -6.21% [at 6.55 µM] | activity change, negative = cytotoxicity [4] -2.03% [at 6.55 µM] | activity change, negative = cytotoxicity [5] -3.08% [at 6.55 µM] | activity change, negative = cytotoxicity [6] -0.54% [at 6.55 µM] | activity change, negative = cytotoxicity [7] -9.19% [at 6.55 µM] | activity change, negative = cytotoxicity [8] -4.48% [at 6.55 µM] | activity change, negative = cytotoxicity [9] -3.45% [at 6.55 µM] | activity change, negative = cytotoxicity [10] -0.577% [at 6.55 µM] | activity change, negative = cytotoxicity [11] -7.57% [at 6.55 µM]

Cc1noc(=O)c2ccc(NC(=O)C(O)(CC(C)(C)c3cccc4c3OCC4)C(F)(F)F)cc12 (stereo not drawn)
inactive: Potency [1] | Potency [2] | Potency [3] | Potency [4] | Potency [5] | Potency [6] | Potency [7] | Potency [8] | Potency [9] | Potency [10] | Potency [11]

COc1c2c(c(C)c3c1C(=O)OC3)OC1(C)CC(O)C34OC(OC)(CC(OC(C)=O)C3(C)C1C2)OC4(C)C (stereo not drawn)
inactive: Potency [1] | Potency [2] | Potency [3] | Potency [4] | Potency [5] | Potency [6] | Potency [7] | Potency [8] | Potency [9] | Potency [10] | Potency [11]

COC(=O)C1(C)CCC2(C(=O)O)CCC3(C)C(=CCC4C5(C)CC(O)C(OC6OCC(O)C(O)C6O)C(C)(CO)C5CCC43C)C2C1 (stereo not drawn)
inactive: Potency [1] | Potency [2] | Potency [3] | Potency [4] | Potency [5] | Potency [6] | Potency [7] | Potency [8] | Potency [9] | Potency [10] | Potency [11]

C[C@@]12CC[C@@H]3[C@@](CC[C@H]4[C@@]3(C)CCC[C@@]4(C)C(=O)O)(CC1=O)C2
inactive: Potency [1] | Potency [2] | Potency [3] | Potency [4] | Potency [5] | Potency [6] | Potency [7] | Potency [8] | Potency [9] | Potency [10] | Potency [11]

CCOC(=O)C(CCc1ccccc1)NC1CSC(c2cccs2)CN(CC(=O)O)C1=O (stereo not drawn)
inactive: Potency [1] | Potency [2] | Potency [3] | Potency [4] | Potency [5] | Potency [6] | Potency [7] | Potency [8] | Potency [9] | Potency [10] | Potency [11]

O=C(O)c1cc(-c2c(-c3ccccc3)nn3ccccc23)n[nH]c1=O
inactive: Potency [1] | Potency [2] | Potency [3] | Potency [4] | Potency [5] | Potency [6] | Potency [7] | Potency [8] | Potency [9] | Potency [10] | Potency [11]

COc1ccc(CC2NCCc3c2[nH]c2ccc(C)cc32)cc1OC (stereo not drawn)
inactive: Potency [1] | Potency [2] | Potency [3] | Potency [4] | Potency [5] | Potency [6] | Potency [7] | Potency [8] | Potency [9] | Potency [10] | Potency [11]

Cc1cccc(-c2[nH]c(Cc3cccc(C(N)=O)c3)nc2-c2ccc3nccnc3c2)n1
inactive: Potency [1] | Potency [2] | Potency [3] | Potency [4] | Potency [5] | Potency [6] | Potency [7] | Potency [8] | Potency [9] | Potency [10] | Potency [11]

Cc1ccc(-c2c(C(=O)CF)n(CCCO)c3ncnc(N)c23)cc1
inactive: Potency [1] | Potency [2] | Potency [3] | Potency [4] | Potency [5] | Potency [6] | Potency [7] | Potency [8] | Potency [9] | Potency [10] | Potency [11]

C=CC(C)(O)CC[C@H]1C(=C)CCC2[C@](C)(C(=O)O)CCC[C@@]21C (stereo partly drawn)
inactive: Potency [1] | Potency [2] | Potency [3] | Potency [4] | Potency [5] | Potency [6] | Potency [7] | Potency [8] | Potency [9] | Potency [10] | Potency [11]
